Of roughly 7,900 targets only a part is listed; those with a hit were picked by preference. About 0.6% of all pairs of compound and target were hits. Unmarked numbers belong to inactive results.
Compound: CN1CCN(CCOc2cc(OC3CCOCC3)c3c(Nc4c(Cl)ccc5c4OCO5)ncnc3c2)CC1 [saracatinib]
Test: log2 fold change, soluble protein after heating vs DMSO (PISA); higher = thermal stabilisation; K562 cells, 10 uM, 30 min; active = over 0.2 and 3.5 SD of the protein, either way, in both replicates (recomputed)
Outline: (§1)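 Soluble protein was defined as the supernatant after 21,000xg for 90 min. It came from K562 cells at 2×10^6 cells/mL given 10 μM compound for 30 min, heated in aliquots for 3 min across 48°C-58°C, pooled, and extracted in PBS with 0.5% NP-40 at 4°C, and was quantified by TMTpro 16plex LC-MS/MS with equalised channel sums. Thermal stability against control samples, from duplicates, is reported as log2 fold change.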

Chain of UniProt P09622 (P09622 whole entry, looked up): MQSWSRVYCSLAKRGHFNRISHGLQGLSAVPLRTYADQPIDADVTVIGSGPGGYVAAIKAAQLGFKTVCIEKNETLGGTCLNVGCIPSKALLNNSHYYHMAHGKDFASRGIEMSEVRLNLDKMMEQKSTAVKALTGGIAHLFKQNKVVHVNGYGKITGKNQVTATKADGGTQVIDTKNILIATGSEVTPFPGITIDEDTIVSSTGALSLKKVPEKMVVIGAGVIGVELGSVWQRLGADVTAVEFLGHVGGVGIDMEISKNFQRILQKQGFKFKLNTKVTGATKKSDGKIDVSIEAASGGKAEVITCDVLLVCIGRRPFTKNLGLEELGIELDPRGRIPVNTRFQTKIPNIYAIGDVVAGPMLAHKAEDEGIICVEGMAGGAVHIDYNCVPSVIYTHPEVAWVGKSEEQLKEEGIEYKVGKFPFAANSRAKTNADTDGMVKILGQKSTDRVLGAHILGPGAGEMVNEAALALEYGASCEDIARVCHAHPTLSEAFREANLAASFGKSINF
Chain of UniProt Q9NQZ7 (Q9NQZ7 whole entry, looked up): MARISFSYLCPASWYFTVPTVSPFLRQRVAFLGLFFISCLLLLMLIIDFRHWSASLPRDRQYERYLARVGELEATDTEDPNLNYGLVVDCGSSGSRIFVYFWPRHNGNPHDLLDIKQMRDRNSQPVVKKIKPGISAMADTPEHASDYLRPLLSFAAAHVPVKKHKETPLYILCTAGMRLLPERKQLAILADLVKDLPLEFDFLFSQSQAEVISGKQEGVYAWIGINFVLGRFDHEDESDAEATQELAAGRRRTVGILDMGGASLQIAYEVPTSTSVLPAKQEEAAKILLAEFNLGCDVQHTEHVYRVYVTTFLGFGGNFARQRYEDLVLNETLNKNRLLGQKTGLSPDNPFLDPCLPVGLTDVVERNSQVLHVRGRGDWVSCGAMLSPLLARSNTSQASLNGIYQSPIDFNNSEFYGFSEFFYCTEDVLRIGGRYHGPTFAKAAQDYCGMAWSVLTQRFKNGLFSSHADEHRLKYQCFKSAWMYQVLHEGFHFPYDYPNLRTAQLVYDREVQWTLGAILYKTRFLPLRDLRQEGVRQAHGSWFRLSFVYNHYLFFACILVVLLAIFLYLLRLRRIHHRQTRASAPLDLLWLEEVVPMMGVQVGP
Chain of UniProt Q01780 (Q01780 whole entry, looked up): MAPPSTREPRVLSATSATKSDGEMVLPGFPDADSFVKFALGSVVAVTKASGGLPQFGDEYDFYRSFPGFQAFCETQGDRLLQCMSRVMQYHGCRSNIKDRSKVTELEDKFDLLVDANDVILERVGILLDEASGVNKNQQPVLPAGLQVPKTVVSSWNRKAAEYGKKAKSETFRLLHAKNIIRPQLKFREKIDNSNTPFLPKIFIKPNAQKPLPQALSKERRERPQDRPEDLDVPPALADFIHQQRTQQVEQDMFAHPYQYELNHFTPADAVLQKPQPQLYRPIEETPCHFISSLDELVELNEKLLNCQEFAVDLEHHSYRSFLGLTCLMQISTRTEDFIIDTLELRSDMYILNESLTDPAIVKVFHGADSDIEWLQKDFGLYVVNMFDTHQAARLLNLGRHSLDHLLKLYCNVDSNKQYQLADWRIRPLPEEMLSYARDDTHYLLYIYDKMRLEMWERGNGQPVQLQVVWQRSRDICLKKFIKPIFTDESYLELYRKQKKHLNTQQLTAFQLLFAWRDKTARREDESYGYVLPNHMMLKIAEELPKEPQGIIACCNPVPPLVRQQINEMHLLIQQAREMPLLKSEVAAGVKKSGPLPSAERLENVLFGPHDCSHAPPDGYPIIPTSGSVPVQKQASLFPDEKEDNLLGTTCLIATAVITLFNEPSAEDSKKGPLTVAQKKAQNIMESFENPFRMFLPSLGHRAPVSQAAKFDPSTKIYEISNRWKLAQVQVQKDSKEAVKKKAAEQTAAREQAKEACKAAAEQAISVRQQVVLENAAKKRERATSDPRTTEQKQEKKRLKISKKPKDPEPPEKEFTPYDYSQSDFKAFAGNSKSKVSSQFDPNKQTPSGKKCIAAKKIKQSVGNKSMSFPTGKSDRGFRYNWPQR
Chain of UniProt Q9NSI2 (Q9NSI2 whole entry, looked up): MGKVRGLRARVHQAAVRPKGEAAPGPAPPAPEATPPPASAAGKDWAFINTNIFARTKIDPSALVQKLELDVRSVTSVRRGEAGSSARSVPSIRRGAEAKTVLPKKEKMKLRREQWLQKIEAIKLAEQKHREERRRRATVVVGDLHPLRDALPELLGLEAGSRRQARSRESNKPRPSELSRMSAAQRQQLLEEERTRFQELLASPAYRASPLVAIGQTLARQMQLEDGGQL
Chain of UniProt Q16531 (Q16531 whole entry, looked up): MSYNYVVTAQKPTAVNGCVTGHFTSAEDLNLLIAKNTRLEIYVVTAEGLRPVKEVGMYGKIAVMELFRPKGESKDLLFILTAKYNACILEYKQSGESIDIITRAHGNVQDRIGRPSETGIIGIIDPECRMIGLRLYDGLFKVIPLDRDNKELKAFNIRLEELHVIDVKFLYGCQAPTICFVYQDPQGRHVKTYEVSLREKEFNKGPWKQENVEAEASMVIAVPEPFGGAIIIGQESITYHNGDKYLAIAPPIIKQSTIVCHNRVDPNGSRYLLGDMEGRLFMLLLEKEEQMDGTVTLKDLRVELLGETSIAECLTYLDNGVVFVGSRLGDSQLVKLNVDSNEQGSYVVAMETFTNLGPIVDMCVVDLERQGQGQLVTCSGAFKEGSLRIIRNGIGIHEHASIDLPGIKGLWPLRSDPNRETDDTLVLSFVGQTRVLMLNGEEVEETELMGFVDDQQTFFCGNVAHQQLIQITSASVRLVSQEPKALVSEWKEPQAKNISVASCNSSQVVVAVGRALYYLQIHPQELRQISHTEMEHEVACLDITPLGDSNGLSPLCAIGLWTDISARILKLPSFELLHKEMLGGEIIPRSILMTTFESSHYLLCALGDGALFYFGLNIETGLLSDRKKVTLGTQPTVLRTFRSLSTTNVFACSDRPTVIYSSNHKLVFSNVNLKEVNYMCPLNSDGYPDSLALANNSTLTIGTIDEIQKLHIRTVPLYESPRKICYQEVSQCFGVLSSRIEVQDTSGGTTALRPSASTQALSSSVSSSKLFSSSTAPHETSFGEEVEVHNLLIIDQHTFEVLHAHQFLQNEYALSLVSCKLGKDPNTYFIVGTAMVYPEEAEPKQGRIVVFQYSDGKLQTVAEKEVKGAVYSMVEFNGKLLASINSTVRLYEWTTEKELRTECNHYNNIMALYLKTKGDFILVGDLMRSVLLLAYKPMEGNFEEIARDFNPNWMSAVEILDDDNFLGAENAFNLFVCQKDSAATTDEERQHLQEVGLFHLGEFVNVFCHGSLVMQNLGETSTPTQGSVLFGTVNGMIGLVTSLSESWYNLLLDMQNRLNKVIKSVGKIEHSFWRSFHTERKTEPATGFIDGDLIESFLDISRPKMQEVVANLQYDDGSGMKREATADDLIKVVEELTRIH
Chain of UniProt P09668 (P09668 whole entry, looked up): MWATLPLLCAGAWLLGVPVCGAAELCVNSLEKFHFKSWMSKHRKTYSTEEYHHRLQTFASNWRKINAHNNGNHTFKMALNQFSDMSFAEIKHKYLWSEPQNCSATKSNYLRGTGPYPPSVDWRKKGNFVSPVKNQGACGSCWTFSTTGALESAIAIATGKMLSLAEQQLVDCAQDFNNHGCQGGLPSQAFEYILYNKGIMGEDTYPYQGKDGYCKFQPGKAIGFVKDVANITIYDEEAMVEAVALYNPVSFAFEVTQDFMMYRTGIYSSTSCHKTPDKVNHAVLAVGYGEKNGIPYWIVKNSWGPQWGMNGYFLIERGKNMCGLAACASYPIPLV
Chain of UniProt O43237 (O43237 whole entry, looked up): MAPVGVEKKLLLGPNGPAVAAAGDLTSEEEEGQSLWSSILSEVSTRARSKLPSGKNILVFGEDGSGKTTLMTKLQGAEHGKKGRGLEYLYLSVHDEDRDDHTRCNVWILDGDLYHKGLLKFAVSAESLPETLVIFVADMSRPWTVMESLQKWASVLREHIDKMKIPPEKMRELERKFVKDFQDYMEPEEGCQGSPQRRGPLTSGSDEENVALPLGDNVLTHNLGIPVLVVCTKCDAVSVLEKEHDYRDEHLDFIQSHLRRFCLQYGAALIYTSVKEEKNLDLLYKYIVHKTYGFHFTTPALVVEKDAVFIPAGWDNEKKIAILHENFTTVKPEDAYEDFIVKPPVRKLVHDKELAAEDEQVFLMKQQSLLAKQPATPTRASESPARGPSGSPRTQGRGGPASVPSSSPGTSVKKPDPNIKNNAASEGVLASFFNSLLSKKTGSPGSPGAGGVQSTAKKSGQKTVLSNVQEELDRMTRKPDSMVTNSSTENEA
Chain of UniProt Q8TCE6 (Q8TCE6 whole entry, looked up): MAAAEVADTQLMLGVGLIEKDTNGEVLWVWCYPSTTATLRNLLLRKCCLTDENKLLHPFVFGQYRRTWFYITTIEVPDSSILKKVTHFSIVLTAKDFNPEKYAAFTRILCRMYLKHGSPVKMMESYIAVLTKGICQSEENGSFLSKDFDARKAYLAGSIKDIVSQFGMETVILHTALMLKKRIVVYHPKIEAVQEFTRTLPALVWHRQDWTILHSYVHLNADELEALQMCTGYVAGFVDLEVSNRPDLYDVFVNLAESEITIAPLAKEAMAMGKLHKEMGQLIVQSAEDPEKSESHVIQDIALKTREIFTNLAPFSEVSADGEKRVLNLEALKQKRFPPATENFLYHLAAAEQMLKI
Chain of UniProt Q8NBI2 (Q8NBI2 whole entry, looked up): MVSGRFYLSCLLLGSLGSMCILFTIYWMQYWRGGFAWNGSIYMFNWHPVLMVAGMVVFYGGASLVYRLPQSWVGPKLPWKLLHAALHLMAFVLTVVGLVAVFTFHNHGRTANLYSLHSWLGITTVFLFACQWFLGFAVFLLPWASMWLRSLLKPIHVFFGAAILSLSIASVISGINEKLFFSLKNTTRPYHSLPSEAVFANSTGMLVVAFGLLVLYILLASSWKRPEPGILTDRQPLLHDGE
Chain of UniProt Q6P3W2 (Q6P3W2 whole entry, looked up): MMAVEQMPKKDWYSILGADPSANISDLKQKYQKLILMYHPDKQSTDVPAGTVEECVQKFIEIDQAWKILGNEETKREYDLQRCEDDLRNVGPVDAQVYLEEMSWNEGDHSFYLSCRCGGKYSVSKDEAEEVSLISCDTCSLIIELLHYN

Target | log2 fold change
FAM207A (UniProt Q9NSI2) | 0.005
FAM160B1 (UniProt Q5W0V3) | -0.003
EDC3 (UniProt Q96F86) | -0.041
DSN1 (UniProt Q9H410) | 0.032
DNAJB1 (UniProt P25685) | -0.003
CYB561A3 isoform 2 (UniProt Q8NBI2) | 0.019
DNAJB12 (UniProt Q9NXW2) | 0.022
DDB1 (UniProt Q16531) | 0.04
FAM3A (UniProt P98173) | 0.038
EXOSC10 (UniProt Q01780) | -0.091
ENTPD7 (UniProt Q9NQZ7) | 0.155
EEF1A1 (UniProt P68104) | 0.093
CTSZ (UniProt Q9UBR2) | 0.025
DOCK8 (UniProt Q8NF50) | -0.241
DNAJC24 (UniProt Q6P3W2) | 0.185
DHRS3 (UniProt O75911) | -0.022
EIF2AK3 (UniProt Q9NZJ5) | -0.019
ELAC1 (UniProt Q9H777) | 0.094

Target | log2 fold change
EIF4G3 isoform 3 (UniProt O43432) | -0.076
FAM118A (UniProt Q9NWS6) | -0.138
DTWD1 (UniProt Q8N5C7) | 0.007
DNAH11 (UniProt Q96DT5) | 0.301
FAM193B (UniProt Q96PV7) | -0.289
DYNC1LI2 (UniProt O43237) | -0.001
DAXX (UniProt Q9UER7) | -0.001
DENND10 (UniProt Q8TCE6) | 0.035
DLD (UniProt P09622) | 0.055
CWF19L2 (UniProt Q2TBE0) | -0.089
ELF1 (UniProt P32519) | 0.02
DYRK1A isoform 2 (UniProt Q13627) | -0.046
EIF4E2 (UniProt O60573) | -0.229
FAM241A (UniProt Q8N8J7) | -0.012
CTSH (UniProt P09668) | 0.101
CYP24A1 (UniProt Q07973) | -0.144
CTNNB1 (UniProt P35222) | 0.032

Compound: CN1CCN(c2nc(C3=C(c4c[nH]c5ccccc45)C(=O)NC3=O)c3ccccc3n2)CC1 [sotrastaurin]
Test: as above
Outline: as §1

Target | log2 fold change
FAM207A (UniProt Q9NSI2) | -0.115
FAM160B1 (UniProt Q5W0V3) | -0.071
EDC3 (UniProt Q96F86) | -0.304
DSN1 (UniProt Q9H410) | -0.042
DNAJB1 (UniProt P25685) | -0.03
CYB561A3 isoform 2 (UniProt Q8NBI2) | 0.001
DNAJB12 (UniProt Q9NXW2) | 0.068
DYNC1I2 isoform 2 (UniProt Q13409) | 0.062
DDB1 (UniProt Q16531) | 0.04
FAM3A (UniProt P98173) | 0.001
EXOSC10 (UniProt Q01780) | 0.199
ENTPD7 (UniProt Q9NQZ7) | 0.17
EEF1A1 (UniProt P68104) | -0.082
FAM118B (UniProt Q9BPY3) | -0.02
CTSZ (UniProt Q9UBR2) | 0.079
DOCK8 (UniProt Q8NF50) | -0.398
DNAJC24 (UniProt Q6P3W2) | -0.081
DHRS3 (UniProt O75911) | -0.008

Target | log2 fold change
ELAC1 (UniProt Q9H777) | 0.006
EIF4G3 isoform 3 (UniProt O43432) | -0.038
FAM118A (UniProt Q9NWS6) | -0.135
DTWD1 (UniProt Q8N5C7) | -0.02
DNAH11 (UniProt Q96DT5) | 0.317
FAM193B (UniProt Q96PV7) | 0.06
DYNC1LI2 (UniProt O43237) | -0.079
DAXX (UniProt Q9UER7) | -0.078
DENND10 (UniProt Q8TCE6) | 0.015
DLD (UniProt P09622) | 0.015
CWF19L2 (UniProt Q2TBE0) | -0.15
ELF1 (UniProt P32519) | -0.027
DYRK1A isoform 2 (UniProt Q13627) | 0.022
EIF4E2 (UniProt O60573) | -0.288
FAM241A (UniProt Q8N8J7) | -0.632 (active)
CTSH (UniProt P09668) | 0.044
CTNNB1 (UniProt P35222) | 1.08 (active)
